# Measurements as given in publication PMC5540273 (PLoS ONE, 2017).
# Assays:
# Settings in all cases: concentration: 1 μM, replicates: in singlicate; n = 1
# EPHA2 = system: EPHA2
# EPHA3 = system: EPHA3
# EPHA4 = system: EPHA4
# EPHA5 = system: EPHA5
# EPHA6 = system: EPHA6
# EPHA7 = system: EPHA7
# EPHA8 = system: EPHA8
# EPHB1 = system: EPHB1
# EPHB2 = system: EPHB2
# EPHB3 = system: EPHB3
# 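Note: KINOMEscan kinase panel screen.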
SMILES,%Inh (EPHA2) [%],%Inh (EPHA3) [%],%Inh (EPHA4) [%],%Inh (EPHA5) [%],%Inh (EPHA6) [%],%Inh (EPHA7) [%],%Inh (EPHA8) [%],%Inh (EPHB1) [%],%Inh (EPHB2) [%],%Inh (EPHB3) [%]
Cc1c(Cn2c3ccccc3n3c(=O)cc(N4CCOCC4)nc23)cccc1C(F)(F)F [GSK2306394],0,0,0,0,0,7,13,22,0,0
Cc1ccccc1Cn1ccn2c(=O)cc(N3CCOCC3)nc12 [GSK2269905],4,0,19,0,14,0,11,10,0,20
Cn1cncc1-c1cc2c(Nc3ccc(OCc4ccccc4)cc3)ncnc2cn1 [GW281179],13,0,6,0,14,9,11,21,0,25
COc1nccc(-c2c(-c3ccc(F)cc3)ncn2CCCN2CCOCC2)n1 [SB-282852],0,10,0,0,0,0,0,0,0,0
COc1ccc(CSc2nnc(-c3ccc4nccn4c3)o2)cc1C(F)(F)F,7,8,11,10,9,15,16,17,0,7
